Experimental data published in PubChem BioAssay (NCATS).
Records with an inconclusive call do not appear. Where a call stands in place of a potency, no number is given. The source made the active and inactive calls. Calls follow the shape of the dose curve; as a rule, active = well fitted inhibition curve with a large enough effect; inconclusive = small, poorly fitted or top-dose-only effect; inactive = flat fitted curve, though single readings scatter.

Assay: P-glycoprotein substrates identified in KB-8-5-11 adenocarcinoma cell line, qHTS therapeutic library screen (AID 1346987); also: nearly all actives have a fitted effect of over 65% in size
Outline: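 KB-8-5-11: colchicine-selected sub-line of KB-3-1 over-expressing P-gp; assay medium lacked colchicine. 72 h drug exposure at 37 degree C, CellTiter-Glo.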
Potency is read from the fitted curve at half-maximal effect.

SMILES | Potency
C=CC(=O)Nc1cccc(CN2C(=O)N(c3c(Cl)c(OC)cc(OC)c3Cl)Cc3cnc(NCCCCN(CC)CC)nc32)c1 | inactive
Cc1ccc(-c2ccc3ncc4c(c3n2)n(C2CCN(C(=O)[C@H](C)O)CC2)c(=O)n4C)cn1 | 0.164 µM (active)
O=C(O)CC1CCC(c2ccc(-c3ccc4nc(C(=O)NCc5ccc(OC(F)(F)F)cc5)cn4c3)cc2)CC1 (centres undefined) | inactive
C=C1C(=O)O[C@H]2[C@H]1CC/C(C)=C/CC[C@@]1(C)O[C@@H]21 | inactive
CC1(O)CC(O)C2(O)C=COC(O[C@@H]3O[C@H](CO)[C@@H](O)[C@H](O)[C@H]3O)C12 (some centres undefined) | inactive
COc1cc(OC)c(/C=C/S(=O)(=O)Cc2ccc(OC)c(NCC(=O)O)c2)c(OC)c1 | 0.461 µM (active)
CC(/C=C/C1=CC2=CC(=O)C(C)(O)C(O)C2=CO1)=C\C(C)CCO (centres undefined) | inactive
Cc1cc(C(=O)N2CCCCc3ccccc32)ccc1CNC(=O)N1CCC[C@H]1C(=O)N(C)C | inactive
COc1cc(C2Oc3c(OC)cc(CCCO)cc3C2CO)ccc1O[C@H]1O[C@H](C)[C@@H](O)[C@H](O)[C@@H]1O (some centres undefined) | inactive
CCN(Cc1cccnc1)C(=O)CN(c1ccc(OC)nc1)S(=O)(=O)c1ccccc1C | inactive
CCC(C)C(=O)OC1CC(O)C23C4OCC5(C(O)CC2C1(C)C(O)O4)C3C(=O)C(O)C1(C)C(O)(c2ccoc2)CC2OC251 (centres undefined) | inactive
CCN(CC)CCN(Cc1ccc(-c2ccc(C(F)(F)F)cc2)cc1)C(=O)Cn1c(SCc2ccc(F)cc2)nc(=O)c2c1CCC2 | 18.4 µM (active)
COC(=O)C[C@H]1[C@]2(C)C3=C(C)[C@H](c4ccoc4)C[C@H]3O[C@@H]2[C@H](OC(C)=O)C2[C@](C)(C(=O)OC)C=CC(=O)[C@@]21C (some centres undefined) | inactive
OC[C@H]1O[C@@H](Oc2ccccc2)[C@H](O)[C@@H](O)[C@@H]1O | inactive
Cc1cc(OCc2nnc(SC3CCCC3)n2-c2cccnc2)ccc1-c1ccc(S(C)(=O)=O)cc1 | 2.91 µM (active)
C=C1C(OC2OCC(O)C(O)C2O)CC2C(C)(C)C(O)CCC2(C)C1CC/C(C)=C\CO (centres undefined) | inactive
CCC1=CC2CN(C1)Cc1c([nH]c3ccccc13)[C@@](C(=O)OC)(c1cc3c(cc1OC)N(C)[C@H]1[C@@](O)(C(=O)OC)[C@H](OC(C)=O)[C@]4(CC)C=CCN5CC[C@]31[C@@H]54)C2 (some centres undefined) | 7.09 µM (active)
CC1CC[C@]2(C(=O)O)CC[C@]3(C(=O)O)C(=CCC4[C@@]5(C)CC[C@H](O[C@@H]6O[C@H](CO)[C@@H](O)[C@H](O)[C@H]6O)C(C)(C)C5CC[C@]43C)C2C1C (some centres undefined) | inactive
COc1cc(/C=C/CO)cc(OC)c1O[C@@H]1O[C@H](CO[C@@H]2O[C@H](CO)[C@@H](O)[C@H](O)[C@H]2O)[C@@H](O)[C@H](O)[C@H]1O | inactive
CC[C@@H](N)CNc1ccnc(-c2cc(-c3cnn(C)c3)ccc2O)n1 | 5.17 µM (active)
COc1cc([C@H]2c3cc(O)c(OC)cc3C[C@@H](CO[C@@H]3O[C@H](CO)[C@@H](O)[C@H](O)[C@H]3O)[C@@H]2CO)ccc1O | inactive
CCc1cc(CN2CC(C(=O)O)C2)sc1-c1noc(-c2ccc(Oc3ccccc3)cc2)n1 | inactive
CCOc1ccc(S(=O)(=O)n2c(C)nc3ccccc32)cc1 | inactive
CC(C)CNCc1ccc(-c2ccccc2S(=O)(=O)N2CCCC2)cc1 | inactive
